Screens deposited in PubChem BioAssay by The Scripps Research Institute Molecular Screening Center.
A selection: hits, their analogues and other compounds. The true share with any hit is near 3.4%.
pPAFAH FP inh: pPAFAH enzyme inhibitors, primary screen, biochemical, fluorescence polarization, human; Platelet-activating factor acetylhydrolase (Homo sapiens), Q13093; recombinant pPAFAH, FP-rhodamine probe fluorescence polarization; inhibition, % at 3.39 µM; actives 1.5% (n = 330,000); AID 463082, 2010;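 active means inhibition above the mean inhibition across the screen plus 3 SD, cut at about 25% in these data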;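 further: inhibitors block binding of the rhodamine activity-based probe so polarization drops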
Target sequence (Q13093 whole entry, looked up): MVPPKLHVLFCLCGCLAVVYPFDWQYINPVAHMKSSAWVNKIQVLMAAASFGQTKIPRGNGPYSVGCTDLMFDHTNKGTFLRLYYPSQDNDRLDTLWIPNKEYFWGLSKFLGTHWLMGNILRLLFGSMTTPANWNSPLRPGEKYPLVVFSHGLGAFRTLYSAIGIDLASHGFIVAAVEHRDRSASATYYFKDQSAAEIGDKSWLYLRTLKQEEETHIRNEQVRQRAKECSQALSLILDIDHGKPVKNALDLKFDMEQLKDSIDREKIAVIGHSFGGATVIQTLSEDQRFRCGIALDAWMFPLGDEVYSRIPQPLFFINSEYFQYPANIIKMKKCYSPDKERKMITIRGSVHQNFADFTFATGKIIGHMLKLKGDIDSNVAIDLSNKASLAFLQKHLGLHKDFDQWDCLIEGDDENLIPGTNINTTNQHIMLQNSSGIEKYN
PAFAH2 inh: PAFAH2 enzyme inhibitors, primary screen, biochemical, fluorescence polarization, human; recombinant PAFAH2, FP-rhodamine activity probe; inhibition, % at 3.39 µM; actives 0.99% (n = 340,000); Platelet-activating factor acetylhydrolase 2, cytoplasmic (Homo sapiens), Q99487;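 active means inhibition above the mean over all tested compounds plus 3 SD, cut at about 30% in these data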;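 further: inhibitors block probe labeling of enzyme so polarization drops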
PP5 inh: PP5 phosphatase inhibitors, primary screen, biochemical, fluorescence; Serine/threonine-protein phosphatase 5 (Homo sapiens), P53041; purified PP5c, OMFP substrate fluorescence; inhibition, % at 6.7 µM; actives 0.18% (n = 320,000); AID 1987, 2009;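 active means inhibition above the campaign's mean inhibition across all tested compounds plus 3 SD, cut at about 9.5% in these data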
PP1 inh: PP1-alpha phosphatase inhibitors, primary screen, counter-screen for PP5 inhibitor project, biochemical, fluorescence, OMFP substrate, single point; Serine/threonine-protein phosphatase PP1-alpha catalytic subunit (Homo sapiens), P62136; purified PP1alpha; inhibition, % at 6.7 µM; actives 0.9% (n = 320,000); AID 2235, 2010;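 active means inhibition above the mean inhibition of all tested compounds plus 3 SD, computed separately for each screening campaign, cut at about 15% in these data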
PAFAH1B2 FP inh: PAFAH1B2 enzyme inhibitors, primary screen, biochemical, fluorescence polarization, human | recombinant PAFAH1B2, FP-rhodamine activity probe | actives 1.2% (n = 340,000) | AID 492953, 2010 | inhibition, % at 3.39 µM;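 active means inhibition above the mean of all tested compounds plus 3 SD, cut at about 24% in these data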
Target sequence (P68402 whole entry, looked up): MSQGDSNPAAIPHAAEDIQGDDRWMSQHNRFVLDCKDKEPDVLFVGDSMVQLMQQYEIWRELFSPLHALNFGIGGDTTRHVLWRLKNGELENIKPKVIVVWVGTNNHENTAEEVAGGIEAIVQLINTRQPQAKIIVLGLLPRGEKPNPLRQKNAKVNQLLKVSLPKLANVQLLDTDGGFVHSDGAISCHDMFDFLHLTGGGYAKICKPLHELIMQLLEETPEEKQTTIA
PAFAH1B3 FP inh: PAFAH1B3 enzyme inhibitors, primary screen, biochemical, fluorescence polarization, human; recombinant PAFAH1B3, FP-rhodamine probe; inhibition, % at 3.39 µM; actives 0.28% (n = 340,000);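 active means inhibition above the screen-wide average of all tested compounds plus 3 SD, cut at about 25% in these data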
PAFAH2 confirm: PAFAH2 enzyme inhibitors, confirmation, biochemical, fluorescence polarization, human; shares compounds with PAFAH2 inh; recombinant PAFAH2, FP-rhodamine activity probe; inhibition, % at 3.39 µM; actives 65% (n = 2,300); AID 493030, 2011;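 active means mean inhibition over three repeats above a set limit taken from the earlier primary screen, cut at about 30% in these data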;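 further: inhibitor blocks binding of rhodamine activity probe so polarization falls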
Of the large screens only hits and unclear results are named; the others gave an inactive call (follow-up assays come after a bar, where shown).

CCCC1=Nc2cc(C(=O)NCCCOCC)ccc2Sc2ccccc21	none
O=C(Cn1cnc2nc3n(c2c1=O)CCC3)NCc1ccccc1	none
O=C(COC(=O)c1ccc(Cl)c(S(=O)(=O)N2CCCC2)c1)NC1CCCC1	PAFAH2 inh 41 | PAFAH2 confirm inactive
O=C(COC(=O)c1n[nH]c2ccccc12)Nc1ccc(Cl)cc1[N+](=O)[O-]	PAFAH2 inh 73 | PAFAH2 confirm 64
COc1ccccc1N1CCN(C(=O)C(OC(C)=O)c2ccccc2)CC1 (stereo not drawn)	none
CC(NC(=O)COC(=O)c1cccs1)c1ccccc1 (stereo not drawn)	PAFAH2 inh 60 | PAFAH2 confirm 47
CCOc1ncccc1C(=O)OCc1nnc(-c2ccccc2)o1	PAFAH2 inh 47 | PAFAH2 confirm 45
COc1ccc(C(=O)OCC(=O)NC(C)CCc2ccccc2)c(OC)c1 (stereo not drawn)	PAFAH2 inh 49 | PAFAH2 confirm inactive
CC(C)Oc1ccc(C(=O)OCC(=O)c2ccc[nH]2)cc1	PAFAH2 inh 54 (no result: PP5 inh, PP1 inh) | PAFAH2 confirm 36
CC1=NN(c2ccc(C)cc2)C(=O)/C1=C/c1ccc(-c2cc([N+](=O)[O-])ccc2O)o1	PAFAH2 inh 34 (no result: pPAFAH FP inh, PP5 inh, PP1 inh) | PAFAH2 confirm inactive
CCc1cc(=O)oc2c3c(cc(OCC(=O)NCCC(=O)O)c12)OC(C)(C)CC3	PAFAH2 inh 38 | PAFAH2 confirm inactive
Nc1ccc(C(=O)OCc2nc3ccccc3s2)cc1	PAFAH2 inh 60 | PAFAH2 confirm 48
O=C(NC(=S)Nc1cc(S(=O)(=O)N2CCOCC2)ccc1O)c1ccco1	PAFAH2 inh 44 | PAFAH2 confirm 32
O=C(COC(=O)c1cccs1)NC12CC3CC(CC(C3)C1)C2	none
N#Cc1ccc(NC(=O)COC(=O)c2cccnc2Cl)cc1	PAFAH2 inh 43 (no result: PP5 inh, PP1 inh) | PAFAH2 confirm 36
CCOc1ccc(-c2nc3ccccc3c(=O)o2)cc1	PAFAH2 inh 54 | PAFAH2 confirm 60
C1CCC(c2nn3c(-c4n[nH]c5c4CCC5)nnc3s2)CC1	none
Cc1cccc(C)c1NS(=O)(=O)c1ccc(-c2ccc(=O)[nH]n2)o1	none
Cc1ccc(S(=O)(=O)Nc2ccc3c(c2)nc(CCN2CCCCC2)n3C)cc1	none
O=C(COC(=O)/C=C/c1ccccc1Cl)NC1CCCCCC1	PAFAH2 inh 72 | PAFAH2 confirm 75
COc1ccc(C2C(C#N)=C(N)Oc3cc(N)ccc32)cc1 (stereo not drawn)	none (no result: pPAFAH FP inh, PP5 inh, PP1 inh)
O=C(COC(=O)c1ccco1)Nc1ccc([N+](=O)[O-])cc1Cl	PAFAH2 inh 41 | PAFAH2 confirm inactive
O=C(COC(=O)/C=C/c1cccs1)Nc1ccccc1Cl	PAFAH2 inh 58 | PAFAH2 confirm 36
O=C(O)c1ccc(Nc2nc3ccc(Cl)cc3[nH]2)cc1	none
O=c1[nH]c2cc(C(F)(F)F)ccc2n1-c1cc(C(F)(F)F)ccc1O	PAFAH2 inh 49 | PAFAH2 confirm 42
CCOc1cccc(/C(O)=C2/C(=O)C(=O)N(CCN3CCOCC3)C2c2cccnc2)c1 (stereo not drawn)	none
O=C(NCc1ccccc1)c1ccc2nccnc2c1	none
COc1cccc(/C=C2\SC(=S)N(NS(=O)(=O)c3ccc(C)cc3)C2=O)c1OC	PAFAH2 inh 33 | PAFAH2 confirm inactive
Cc1ccc(C(=O)OCC(=O)c2ccc[nH]2)s1	PAFAH2 inh 35 | PAFAH2 confirm 31
O=c1oc2ccccc2c2c1cnc1ccccc12	none (no result: PP5 inh, PP1 inh)
O=C(OCc1cc(=O)n2c(n1)sc1ccccc12)c1ccc(O)cc1	PAFAH2 inh 34 | PAFAH2 confirm inactive
Cc1ccc(C(=O)N=c2sccn2C)cc1S(=O)(=O)N1CCOCC1	none
COC(=O)c1c(-c2c(Cl)cccc2Cl)noc1NC(=O)NN1CCOCC1	none
Cn1c(=O)c2c(ncn2CC(=O)Nc2cc(S(=O)(=O)N3CCCCC3)ccc2O)n(C)c1=O	PAFAH2 inh 32 (no result: PP5 inh, PP1 inh) | PAFAH2 confirm inactive
O=C(Nc1cc(Cl)ccc1O)C1CC(c2ccccc2Cl)=NO1 (stereo not drawn)	PAFAH2 inh 33 (no result: pPAFAH FP inh, PP5 inh, PP1 inh) | PAFAH2 confirm inactive
CC(/C=C/C1(O)C(C)CC(O)CC1(C)C)OC1OC(CO)C(O)C(O)C1O (stereo not drawn)	none
Cc1ccc(/C=C/C(=O)O)cc1S(=O)(=O)Nc1ccccc1C(=O)O	none
COc1cc(C(=O)Oc2ccc3c(c2)OCC3=O)cc(OC)c1OC	none
S=C(Nc1ccc(Cl)c(Cl)c1)N1CCCC1	none
O=C(Cn1nnc(-c2ccc(Cl)cc2)n1)NCc1ccco1	none
Cc1ccc(CNC(=O)COC(=O)CN2C(=O)C3CC=CCC3C2=O)cc1 (stereo not drawn)	PAFAH2 inh 37 (no result: PP5 inh, PP1 inh) | PAFAH2 confirm inactive
Cc1ccccc1NC(=S)N/N=C/c1ccc(O)cc1O	PAFAH2 inh 33 | PAFAH2 confirm inactive
CCOc1ncccc1C(=O)OCC(=O)Nc1cc(S(=O)(=O)N(CC)CC)ccc1C	PAFAH2 inh 65 | PAFAH2 confirm 49
O=C(OCc1nnc(-c2ccc(Cl)cc2)o1)c1ccc(O)cc1	PAFAH2 inh 75 | PAFAH2 confirm 68
Cc1sc2nc(-c3ccc(Br)cc3)oc(=O)c2c1C	PAFAH2 inh 49 | PAFAH2 confirm 36
[N-]=[N+]=NC[C@H](Cc1ccccc1)N1CC[C@@H](O)CCC1=O	none
O=C(Cc1ccccc1)N/N=C/c1cc(Br)cc(Br)c1O	none
O=C(CNc1cccc2ccccc12)N/N=C/C(Br)=C/c1ccccc1	none
CS(=O)(=O)N(CC(=O)Nc1ccc(S(=O)(=O)N2CCCC2)cc1)c1ccccc1F	none
O=C(COC(=O)CCCN1C(=O)c2cccc3cccc(c23)C1=O)Nc1cccc(C(F)(F)F)c1	PAFAH2 inh 36 | PAFAH2 confirm 33
COc1ccccc1N1CCN(CC(=O)N(CC(C)C)c2c(N)n(CC(C)C)c(=O)[nH]c2=O)CC1	none
CSc1ccccc1NC(=O)COC(=O)CCC(=O)c1ccc(F)cc1	none (no result: PP5 inh, PP1 inh)
Cn1c(C(=O)NCc2cccs2)cc2c(=O)n(C)c3ccccc3c21	none
C=CCn1c(CC(=O)Nc2ccc(C)cc2C)nnc1SCC(=O)N1CCOCC1	none
CCOc1ccc(C(=O)OCc2nnc(-c3cccs3)o2)cc1OC	PAFAH2 inh 85 | PAFAH2 confirm 79
CC(=O)c1ccccc1NC(=O)COC(=O)/C=C/c1cccs1	PAFAH2 inh 53 | PAFAH2 confirm 39
